The text below walks through data of PubChem BioAssay.

Inconclusive results are not listed. The source made the active and inactive calls. Unless noted, no cut-off is given here; in the data, nearly all actives have AC50 up to about 37 µM.

Experiment [1] is described as follows: viability loss in pontine glioma line – cell-based, SU-DIPG-XIII, MIPE4.0, CellTiter-Glo, qHTS, dose response (AID 1347061).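 Note: cells exposed to compound for 48 hours before readout.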 The conditions noted are these: CellTiter-Glo ATP luminescence. In general terms: Cellular ATP, detected with luciferase, serves as a proxy for viable cell number.
A short description of experiment [2]: viability loss in pontine glioma line – cell-based, JHH-DIPG-1, MIPE4.0, CellTiter-Glo, qHTS, dose response (AID 1347062; cut-off not given, nearly all actives have AC50 up to about 27 µM;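 for AC50: cells exposed to compound for two days before readout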). To be noted: JHH-DIPG-1 viability, CellTiter-Glo ATP luminescence.
Experiment [3] is described as follows: viability loss in pontine glioma line – cell-based, SU-DIPG-XXV, MIPE5.0, CellTiter-Glo, qHTS, dose response (AID 1347065; cut-off not given, nearly all actives have AC50 up to about 26 µM;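 note: cells exposed to compound for 48 hours before ATP readout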). The conditions noted are these: CellTiter-Glo ATP luminescence.
Experiment [4] can be described thus: growth inhibition of DIPG cells – cell-based, MIPE4.0 library, CellTiter-Glo luminescence, qHTS (AID 1347066; cut-off not given, nearly all actives have AC50 up to about 30 µM;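 note: cells exposed to compound for 48 hours before readout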). To be noted: SU-DIPG-VI viability, CellTiter-Glo ATP luminescence.
A short description of experiment [5]: viability loss with induced miR-34 in A549 – imaging, A549 dox-inducible miR-34, nuclei and caspase counts, primary screen (AID 1347080;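 active = compounds whose cell count with miR-34 switched on is under 0.7 times the count with it off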). The conditions noted are these: A549 miR-34 inducible, Hoechst nuclei count, 48 h.
Experiment [6] in a line: MELAS cybrid and Rieske KO viability enhancers – cell-based, MELAS cybrids, Rieske KO mouse fibroblasts, CellTiter-Glo, primary screen (AID 1508586;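 active = mean z-score across replicates of 1.96 or higher in either the MELAS or the Rieske mutant cell line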;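 note: z relative to plate mean and SD of compound and empty wells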). The conditions noted are these: low glucose.
Experiment [7] in a line: JHH-DIPG-1 glioma cell viability, MIPE5.0 library, CellTiter-Glo luminescence, qHTS (AID 1347067; cut-off not given, nearly all actives have AC50 up to about 26 µM;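 note: cells exposed to compound for 48 hours before readout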). The conditions noted are these: JHH-DIPG-1 glioma viability, CellTiter-Glo ATP luminescence.
The nature of experiment [8]: growth inhibition of DIPG cells – cell-based, MIPE5.0 library, qHTS (AID 1347068; cut-off not given, nearly all actives have IC50 up to about 30 µM). The conditions noted are these: SU-DIPG-XXV viability. For orientation: Quantitative high-throughput screening tests each substance at several concentrations.
Experiment [9] in a line: viability loss in pontine glioma line – cell-based, SU-DIPG-XIII, MIPE5.0, CellTiter-Glo, qHTS, dose response (AID 1347064; cut-off not given, nearly all actives have AC50 up to about 23 µM;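 for AC50: cells exposed to compound for 48 hours before the viability read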). The conditions noted are these: CellTiter-Glo ATP luminescence.
The nature of experiment [10]: viability loss in pontine glioma line – cell-based, SU-DIPG-IV, MIPE4.0, CellTiter-Glo, qHTS, dose response (AID 1347063; cut-off not given, nearly all actives have AC50 up to about 30 µM;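 note: compound exposure lasted 48 hours before the viability readout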). To be noted: CellTiter-Glo ATP luminescence.
Where [11] appears, read: stronger effect = lower value, cell number ratio, induced over uninduced.
Where [12] appears, read: measured here: relative caspase fold change +Dox/-Dox.
The mark [13] stands for this setting: measured here: total cells with miR-34 induction, stronger effect = lower value.
Setting [14] is: measured here: total cells without miR-34 induction.
Where [15] appears, read: MELAS cybrid survival, CellTiter-Glo 48 h, stronger effect = higher value.
[16] abbreviates: Rieske KO mouse fibroblast survival, CellTiter-Glo 72 h.

In general, AC50 refers to the concentration giving half of the maximal activity seen. On to `COc1ccc2c(Oc3ccc(NC(=O)c4c(C)n(CC(C)(C)O)n(-c5ccccc5)c4=O)nc3)ccnc2c1`, for which the call in [1], in [2] and in experiment [4] was inactive. Besides, the AC50 in experiment [3] is 13.2 µM (active). Moreover, the results for the fold change in [5] (setting [11]) and in [5] (setting [12]) were 0.842 (inactive) and 0.917, respectively. Also, the cell count in experiment [5] (setting [13]) stood at 7640; in [5] (setting [14]) it was 9080. For the same compound, the z-score was -0.36 (inactive) in [6] (setting [15]) and 1.01 in experiment [6] (setting [16]).

Turning to `O=C(O)CC/C=C\CC[C@@H]1[C@@H](N2CCCCC2)[C@@H](O)C[C@@H]1OCc1ccc(-c2ccccc2)cc1`, the result in [1], in experiment [2], in [3], in experiment [4], in experiment [7] and in experiment [8] was inactive.

Regarding `O=C(N[C@@H](c1ccccc1)[C@@H]1CCCCN1)c1cccc(C(F)(F)F)c1Cl`, the call in [1], in [2], in [4] and in experiment [8] was inactive. In addition, in experiment [3], the AC50 is 20.9 µM (active).

For `O=C(O)C1(Cc2cccc(Nc3nccs3)n2)CCC(Oc2cccc(Cl)c2F)CC1` (stereo not drawn), the compound was called inactive in experiment [1], in [2], in [9], in [4] and in [8]. The figures for the fold change in [5] (setting [11]) and in experiment [5] (setting [12]) were 1.01 (inactive) and 0.491, respectively. Also, the cell count worked out at 3320 in [5] (setting [13]) and 3280 in experiment [5] (setting [14]). Moreover, the z-score was -0.373 (inactive) in [6] (setting [15]) and 0.69 in [6] (setting [16]).

For `COCCNCCCn1c(C(=O)CF)c(-c2ccc(C)cc2)c2c(N)ncnc21`, the outcome in experiment [1], in experiment [2], in experiment [9], in experiment [7] and in experiment [8] was inactive.

`CCCCc1ccc(NS(=O)(=O)c2ccc(C)c(C(=O)N3CCN(c4cccc(C)c4C)CC3)c2)cc1`: the call in [1] and in experiment [2] was inactive. In addition, the AC50 in experiment [4] is 23.5 µM (active).

`COc1cc2c(cc1OC)CN(CCc1ccc(NC(=O)c3cc(OC)c(OC)cc3NC(=O)c3cnc4ccccc4c3)cc1)CC2`: the AC50 in [1] was 20.9 µM (active). The compound was called inactive in experiment [2], in [3], in experiment [7] and in experiment [8]. Moreover, the fold change was 0.948 (inactive) in [5] (setting [11]) and 0.402 in experiment [5] (setting [12]). Further, the cell count in [5] (setting [13]) was determined as 8470; in experiment [5] (setting [14]) it was 8940. Moreover, the z-score is -0.604 (inactive) in [6] (setting [15]) and 0.309 in experiment [6] (setting [16]).

Regarding `O=C(NC[C@H]1CN(c2ccc(N3CCOCC3=O)cc2)C(=O)O1)c1ccc(Cl)s1`, the result in experiment [1], in experiment [2], in experiment [4], in experiment [7] and in experiment [8] was inactive.

Take `CN1CCc2c(n(Cc3ccc(C(=O)NO)cc3)c3ccccc23)C1`: in experiment [1], the compound was called inactive. The values for the AC50 in [2] and in [3] were 23.5 µM (active) and 18.6 µM (active), respectively.

Turning to `CCOc1ccccc1OCCNC(C)Cc1ccc(OC)c(S(N)(=O)=O)c1` (stereo not drawn), the result in [1], in experiment [10] and in experiment [4] was inactive.

Regarding `CS(=O)(=O)N(Cc1ccco1)CC(O)Cn1c2ccccc2c2ccccc21` (stereo not drawn), the compound was called inactive in experiment [1], in [9], in experiment [3], in experiment [4], in experiment [7] and in experiment [8].

With `C=C1[C@H](n2cnc3c(=O)[nH]c(N)nc32)C[C@H](O)[C@H]1CO`, the compound was called inactive in experiment [1] and in experiment [4].

In the case of `CN1CCN(c2cc(C(=O)Nc3ccc4c(c3)-c3c(c(C(N)=O)nn3-c3ccc(F)cc3)CC4)c(Cl)cn2)CC1`, the AC50 in experiment [1] is 9.35 µM (active); in experiment [10], 18.7 µM (active); in experiment [9], 14.8 µM (active); in experiment [3], 10.5 µM (active); in experiment [4], 23.5 µM (active); in experiment [7] it was 13.2 µM (active).

Take `CCC(=O)OCC(=O)[C@@]1(OC(=O)CC)[C@@H](C)C[C@H]2[C@@H]3CCC4=CC(=O)C=C[C@]4(C)[C@@]3(F)[C@@H](O)C[C@@]21C`: the AC50 in experiment [1] is 0.00935 µM (active); in experiment [10] it was 2.35 µM (active).
